Measured values taken from PubChem BioAssay (EPA / NIEHS).
“And” between values parts separate entries of the source, which are not always exact repeats. Equal entries are not always repeated. Some structures have more than one record in an assay (separate samples or runs), and their calls can disagree. The source made the active and inactive calls. The calls were made as follows: active = hit-call score of the fitted dose curve at least 0.9, where 1 is the maximum; inactive = score below 0.9.

How the values were obtained:
[1] = ATG_E_Box_CIS: Attagene CIS-FACTORIAL HepG2 Assay for human Enhancer Box (E-box) (AID 2282936); conditions: HepG2 E-box cis-reporter transcription, actives raise or lower the signal
How it was run: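 Fluorescent reporter fragments separated by capillary electrophoresis gave the signal; mRNA came from HepG2 cells transfected with cis-element reporters and treated 24 h. Curves fitted bidirectionally relative to DMSO controls.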

[2] = ATG_M_61_CIS: Attagene CIS-FACTORIAL HepG2 Assay for M61 Transcription Factor (Internal Marker) (AID 2282937); conditions: HepG2 Attagene CIS-FACTORIAL M61 internal marker reporter; actives raise or lower the signal
How it was run: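 Multiplexed reporter mRNA assay, HepG2 human hepatoma cells, 24 h treatment. Signal: FAM-labelled, HpaI-digested RT-PCR fragments by CE. Fit: bidirectional, baseline DMSO.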

[3] = ATG_EGR_CIS: Attagene CIS-FACTORIAL HepG2 Assay for human Early Growth Response 1 (EGR1) (AID 2282938); conditions: HepG2 Attagene CIS-FACTORIAL EGR reporter mRNA; actives raise or lower the signal
How it was run: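 Multiplexed cis-reporter system in human hepatoma HepG2 cells, transiently transfected. Cells are dosed for 24 h; reporter transcripts are amplified, fluorescently tagged and sized by capillary electrophoresis, with DMSO as negative control.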

[4] = ATG_M_19_CIS: Attagene CIS-FACTORIAL HepG2 Assay for M19 Transcription Factor (Internal Marker) (AID 2282939); conditions: HepG2 Attagene CIS-FACTORIAL M19 internal marker reporter; actives raise or lower the signal
How it was run: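 Internal marker readout, fitted in both directions against DMSO, from HepG2 cells carrying transfected cis-element reporter constructs; RT-PCR and capillary electrophoresis of reporter mRNA after 24 h exposure.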

[5] = ATG_ERE_CIS: Attagene CIS-FACTORIAL HepG2 Assay for Estrogen Response Element (ERE) (AID 2282940); conditions: HepG2 ERE cis-reporter, Attagene RNA transcript; actives raise or lower the signal
How it was run: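 After 24 h compound treatment, RNA from transfected HepG2 cells was reverse-transcribed, reporter cDNA PCR-amplified, FAM-labelled, HpaI-cut and resolved by capillary electrophoresis. ERE-driven cis reporter transcripts reflect endogenous factors; gain or loss scored against DMSO.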

[6] = ATG_Ets_CIS: Attagene CIS-FACTORIAL HepG2 Assay for human Erythroblast Transformation Specific (ETS) (AID 2282941); conditions: HepG2 ETS cis-reporter transcription, actives raise or lower the signal
How it was run: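 RT-PCR/capillary electrophoresis fluorescence read-out of reporter mRNA; HepG2 transient multi-reporter transfection; 24 h compound exposure; gain or loss of signal fitted bidirectionally relative to DMSO.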

[7] = target: Hepatocyte nuclear factor 3-beta (Homo sapiens) (UniProt Q9Y261); experiment: ATG_FoxA2_CIS: Attagene CIS-FACTORIAL HepG2 Assay for human Forkhead box A2 (FOXA2) (AID 2282942); conditions: HepG2 cis-reporter transcription factor activity, 24 h; actives raise or lower the signal
Sequence of Hepatocyte nuclear factor 3-beta (Homo sapiens) (Q9Y261 whole entry, looked up): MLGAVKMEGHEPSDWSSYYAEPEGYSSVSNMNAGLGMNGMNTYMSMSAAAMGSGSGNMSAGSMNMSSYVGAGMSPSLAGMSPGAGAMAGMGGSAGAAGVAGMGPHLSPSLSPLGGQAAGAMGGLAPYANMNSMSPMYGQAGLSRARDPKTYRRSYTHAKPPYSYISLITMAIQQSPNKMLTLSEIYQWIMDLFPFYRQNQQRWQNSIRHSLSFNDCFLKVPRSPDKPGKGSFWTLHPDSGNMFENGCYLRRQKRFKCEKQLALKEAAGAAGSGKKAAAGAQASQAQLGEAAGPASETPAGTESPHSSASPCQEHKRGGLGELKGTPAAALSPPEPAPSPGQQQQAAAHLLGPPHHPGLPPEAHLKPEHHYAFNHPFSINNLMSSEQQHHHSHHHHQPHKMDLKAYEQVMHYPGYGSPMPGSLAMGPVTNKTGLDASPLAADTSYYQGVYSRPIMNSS
How it was run: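 Multiplexed cis-element reporter assay in transiently transfected HepG2. Twenty-four hours post-dosing, RNA was reverse-transcribed, amplified, FAM-labelled, HpaI-digested and separated by CE. Activity gain or loss relative to DMSO.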

[8] = ATG_FoxO_CIS: Attagene CIS-FACTORIAL HepG2 Assay for human Forkhead box O (FoxO) (AID 2282943); conditions: HepG2 Attagene cis-reporter, FoxO element, mRNA; actives raise or lower the signal
How it was run: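 Endogenous transcription factor activity read from multiplexed cis-promoter reporter transcripts in transiently transfected HepG2, 24 h after dosing. Reporter RNA measured via RT-PCR plus capillary electrophoresis of FAM-labeled products; gain or loss relative to DMSO.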

[9] = ATG_GATA_CIS: Attagene CIS-FACTORIAL HepG2 Assay for human GATA Binding Protein (AID 2282944); conditions: HepG2 GATA cis-element reporter, Attagene multiplex mRNA; actives raise or lower the signal
How it was run: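 Reporter transcripts from a GATA cis-regulated unit, among multiplexed reporters in transfected HepG2 cells, were measured by RT-PCR with capillary electrophoresis after 24 h dosing. Induction or loss scored relative to DMSO.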

[10] = ATG_GLI_CIS: Attagene CIS-FACTORIAL HepG2 Assay for human Zinc Finger Protein GLI1 (AID 2282945); conditions: HepG2, Attagene cis-factorial reporter mRNA, GLI element; actives raise or lower the signal
How it was run: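 Bidirectional curve fits relative to DMSO, using reporter mRNA levels from RT-PCR plus capillary electrophoresis. Cells were HepG2 transiently carrying cis-regulated reporter constructs, harvested 24 h after dosing.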

[11] = ATG_GRE_CIS: Attagene CIS-FACTORIAL HepG2 Assay for human Glucocorticoid Response Elements (GRE) (AID 2282947); conditions: HepG2 GRE cis-reporter, Attagene multiplex mRNA; actives raise or lower the signal
How it was run: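 Multiplexed cis-reporter mRNA induction, HepG2, 24 h post-dose. RT-PCR, FAM-labelled, HpaI-digested amplicons by CE. Bidirectional fit vs DMSO.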

[12] = ATG_ISRE_CIS: Attagene CIS-FACTORIAL HepG2 Assay for human Interferon Regulatory Factor 1 (IRF1) binding to an Interferon-Stimulated Response Element (ISRE) (AID 2282948); conditions: HepG2 ISRE cis-reporter (Attagene), mRNA transcription readout; actives raise or lower the signal
How it was run: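 Read-out: fluorescent RT-PCR products resolved by capillary electrophoresis, reporting endogenous transcription factor activity via ISRE-driven reporter mRNA in transfected HepG2 cells dosed for 24 h; gain or loss fitted relative to DMSO.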

[13] = ATG_M_32_CIS: Attagene CIS-FACTORIAL HepG2 Assay for M32 Transcription Factor (Internal Marker) (AID 2282949); conditions: HepG2 Attagene cis-factorial M32 reporter, mRNA; actives raise or lower the signal;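 also: background control marker of the multiplexed CIS panel rather than a real target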
How it was run: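 Transient MRTU transfection of HepG2; 24 h compound treatment; TriZol RNA, oligo(dT) RT, reporter PCR, 6-FAM primer extension, HpaI cut, CE. Gain/loss of signal vs DMSO.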

[14] = ATG_M_06_CIS: Attagene CIS-FACTORIAL HepG2 Assay for M06 Transcription Factor (Internal Marker) (AID 2282950); conditions: HepG2 Attagene CIS-FACTORIAL M06 internal marker reporter; actives raise or lower the signal
How it was run: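 Serves as a background control readout. Transfected HepG2 exposed to compounds for 24 h, then reporter transcripts quantified by fluorescent RT-PCR and capillary electrophoresis. Both directions fitted against DMSO baseline.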

[15] = target: Hypoxia-inducible factor 1-alpha (Homo sapiens) (UniProt Q16665); experiment: ATG_HIF1a_CIS: Attagene CIS-FACTORIAL HepG2 Assay for human Hypoxia Inducible Factor 1 (HIF1A) (AID 2282951); conditions: HepG2 Attagene cis-factorial HIF1a reporter transcription; actives raise or lower the signal
Sequence of Hypoxia-inducible factor 1-alpha (Homo sapiens) (Q16665 whole entry, looked up): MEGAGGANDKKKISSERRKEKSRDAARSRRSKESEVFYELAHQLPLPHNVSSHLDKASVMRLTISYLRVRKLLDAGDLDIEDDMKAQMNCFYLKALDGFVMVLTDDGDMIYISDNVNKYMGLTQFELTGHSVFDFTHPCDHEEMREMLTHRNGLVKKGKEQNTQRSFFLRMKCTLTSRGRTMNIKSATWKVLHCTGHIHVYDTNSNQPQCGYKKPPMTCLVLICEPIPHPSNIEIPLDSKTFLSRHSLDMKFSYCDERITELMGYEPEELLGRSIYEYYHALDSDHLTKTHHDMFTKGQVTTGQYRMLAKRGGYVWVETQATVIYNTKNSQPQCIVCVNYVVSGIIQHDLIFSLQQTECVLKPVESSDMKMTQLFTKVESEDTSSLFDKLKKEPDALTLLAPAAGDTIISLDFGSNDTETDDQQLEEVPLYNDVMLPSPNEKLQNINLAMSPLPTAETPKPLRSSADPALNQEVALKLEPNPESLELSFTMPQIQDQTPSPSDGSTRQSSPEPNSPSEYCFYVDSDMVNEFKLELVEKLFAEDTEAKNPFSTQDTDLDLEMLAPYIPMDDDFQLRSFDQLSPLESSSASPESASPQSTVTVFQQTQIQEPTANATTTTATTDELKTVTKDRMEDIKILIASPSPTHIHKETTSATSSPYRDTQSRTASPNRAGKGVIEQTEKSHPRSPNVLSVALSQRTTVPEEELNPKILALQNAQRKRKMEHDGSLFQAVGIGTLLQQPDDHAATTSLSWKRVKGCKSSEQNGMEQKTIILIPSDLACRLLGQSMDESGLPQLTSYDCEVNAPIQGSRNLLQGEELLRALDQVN
How it was run: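 Cis-element reporter constructs were transiently transfected into HepG2 cells, which were treated for 24 h; reporter RNA was reverse-transcribed, amplified, labelled and resolved by capillary electrophoresis.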

[16] = target: Hepatocyte nuclear factor 6 (Homo sapiens) (UniProt Q9UBC0); experiment: ATG_HNF6_CIS: Attagene CIS-FACTORIAL HepG2 Assay for human Hepatocyte Nuclear Factor 6 (HNF6) (AID 2282952); conditions: HepG2 Attagene cis-factorial HNF6 reporter transcription; actives raise or lower the signal
Sequence of Hepatocyte nuclear factor 6 (Homo sapiens) (Q9UBC0 whole entry, looked up): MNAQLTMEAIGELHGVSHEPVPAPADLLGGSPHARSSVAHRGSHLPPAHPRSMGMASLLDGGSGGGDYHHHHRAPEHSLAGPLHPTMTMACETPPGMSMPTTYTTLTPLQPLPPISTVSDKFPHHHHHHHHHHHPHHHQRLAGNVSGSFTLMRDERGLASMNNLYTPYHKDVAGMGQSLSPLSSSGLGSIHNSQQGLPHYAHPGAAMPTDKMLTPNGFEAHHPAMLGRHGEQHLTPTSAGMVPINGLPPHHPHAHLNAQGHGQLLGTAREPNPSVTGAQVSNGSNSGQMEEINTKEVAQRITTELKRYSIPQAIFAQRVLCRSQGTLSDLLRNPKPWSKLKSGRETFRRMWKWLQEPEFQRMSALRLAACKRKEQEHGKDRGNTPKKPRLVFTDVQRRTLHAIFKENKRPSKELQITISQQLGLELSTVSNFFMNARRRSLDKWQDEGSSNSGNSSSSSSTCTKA
How it was run: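 Activity values derive from bidirectional fitting against DMSO of reporter mRNA levels, measured by capillary electrophoresis of labelled RT-PCR products from HepG2 cells exposed 24 h.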

[17] = target: Heat shock factor protein 1 (Homo sapiens) (UniProt Q00613); experiment: ATG_HSE_CIS: Attagene CIS-FACTORIAL HepG2 Assay for human Heat Shock Transcription Factor 1 (HSE) (AID 2282953); conditions: HepG2 HSE cis-reporter, Attagene RNA transcription; actives raise or lower the signal
Sequence of Heat shock factor protein 1 (Homo sapiens) (Q00613 whole entry, looked up): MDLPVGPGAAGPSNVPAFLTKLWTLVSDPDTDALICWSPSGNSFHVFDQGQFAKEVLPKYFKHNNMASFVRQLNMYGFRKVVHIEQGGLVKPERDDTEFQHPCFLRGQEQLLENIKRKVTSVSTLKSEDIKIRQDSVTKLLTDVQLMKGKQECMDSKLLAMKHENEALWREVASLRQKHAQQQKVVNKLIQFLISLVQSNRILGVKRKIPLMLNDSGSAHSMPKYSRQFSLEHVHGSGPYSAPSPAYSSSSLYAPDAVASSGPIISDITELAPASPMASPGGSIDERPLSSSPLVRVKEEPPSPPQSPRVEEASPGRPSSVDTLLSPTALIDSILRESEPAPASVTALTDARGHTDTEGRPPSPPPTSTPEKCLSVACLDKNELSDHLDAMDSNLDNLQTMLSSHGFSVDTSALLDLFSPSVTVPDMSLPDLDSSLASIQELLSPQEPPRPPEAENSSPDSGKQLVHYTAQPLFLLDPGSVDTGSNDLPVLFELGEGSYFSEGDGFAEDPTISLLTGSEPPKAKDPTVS
How it was run: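 Endogenous transcription factor activity in transiently transfected HepG2, read as reporter mRNA by RT-PCR with fluorescent capillary electrophoresis after 24 h. Gain or loss of signal fitted versus DMSO baseline.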

[18] = ATG_MRE_CIS: Attagene CIS-FACTORIAL HepG2 Assay for human Metal Responsive Element (MRE) (AID 2282954); conditions: HepG2 MRE cis-reporter transcription, Attagene multiplex; actives raise or lower the signal
How it was run: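 Multiplexed cis-reporter assay in human HepG2 liver cells, 24 h incubation with test chemical. Reporter transcripts measured by RT-PCR and capillary electrophoresis; values from bidirectional curve fitting versus DMSO.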

[19] = ATG_PBREM_CIS: Attagene CIS-FACTORIAL HepG2 Assay for human Phenobarbital-responsive Enhancer Module (PBREM) (AID 2282955); conditions: HepG2 PBREM cis-reporter, Attagene multiplexed transcription; actives raise or lower the signal
How it was run: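 Multiplexed cis-reporter readout in human hepatoma HepG2 cells; PBREM-regulated transcript quantified after 24 h exposure by fluorescent RT-PCR fragment analysis. Signal changes up or down fitted relative to DMSO.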

[20] = target: Bile acid receptor (Homo sapiens) (UniProt Q96RI1); experiment: ATG_IR1_CIS: Attagene CIS-FACTORIAL HepG2 Assay for human Nuclear Receptor Subfamily 1 Group H Member 4 (NR1H4), IR1 submotif (AID 2282946); conditions: IR1 reporter transcription, actives raise or lower the signal
Sequence of Bile acid receptor (Homo sapiens) (Q96RI1 whole entry, looked up): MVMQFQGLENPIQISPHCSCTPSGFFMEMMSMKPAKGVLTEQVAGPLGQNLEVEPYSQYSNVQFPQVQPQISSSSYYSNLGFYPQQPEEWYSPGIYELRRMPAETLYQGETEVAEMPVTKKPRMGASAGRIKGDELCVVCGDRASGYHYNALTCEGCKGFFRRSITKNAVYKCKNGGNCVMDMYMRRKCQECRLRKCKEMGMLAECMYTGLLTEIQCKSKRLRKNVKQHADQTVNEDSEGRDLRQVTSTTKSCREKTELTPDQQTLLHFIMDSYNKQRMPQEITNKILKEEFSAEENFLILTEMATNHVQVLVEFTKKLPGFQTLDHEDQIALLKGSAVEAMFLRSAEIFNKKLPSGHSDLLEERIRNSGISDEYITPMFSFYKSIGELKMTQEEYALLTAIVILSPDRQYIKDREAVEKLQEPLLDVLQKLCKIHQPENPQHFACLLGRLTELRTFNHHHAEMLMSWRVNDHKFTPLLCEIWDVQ
How it was run: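 HepG2 cells transiently transfected with multiplexed cis-element reporter units read endogenous transcription factor activity. After 24 h compound exposure, reporter mRNA was quantified by RT-PCR, fluorescent labelling, HpaI digestion and capillary electrophoresis; bidirectional fitting versus DMSO baseline.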

Measured: AC50

CC#Cc1cc(C)nc(Nc2ccccc2)n1
inactive: [2] | [4] | [5] | [6] | [7] | [8] | [9] | [10] | [11] | [12] | [13] | [14] | [15] | [16] | [17] | [19]
active: [1] 140 µM | [3] 67.5 µM | [18] 68.2 µM

CC(c1ccc(O)cc1)(c1ccc(O)cc1)c1ccc(O)cc1
inactive: [2] | [4] | [6] | [7] | [8] | [9] | [10] | [11] | [13] | [14] | [17] | [19]
active: [1] 14.7 µM | [3] 12.8 µM | [5] 95.5 nM | [20] 11.1 µM | [12] 16.1 µM | [15] 13.8 µM | [16] 18.6 µM | [18] 13.5 µM

CCC(C)(c1ccc(O)cc1)c1ccc(O)cc1
inactive: [1] | [2] | [3] | [4] | [6] | [7] | [9] | [10] | [20] | [13] | [15] | [16] | [19]
active: [1] 43.5 µM | [3] 48.8 µM | [5] 198 nM [middle of 4 runs] | [6] 53.8 µM | [9] 44.9 µM | [10] 60.5 µM | [20] 43 µM and 33.4 µM and 54.5 µM | [15] 75.9 nM and 26.2 µM | [16] 51.8 µM | [19] 1.17 µM

NS(=O)(=O)C(F)(F)C(F)(F)C(F)(F)C(F)(F)C(F)(F)C(F)(F)C(F)(F)C(F)(F)F
active: [1] 240 µM | [3] 52 µM and 40.8 µM | [5] 14.2 µM and 38.2 µM and 5.74 µM | [6] 38.8 µM | [7] 258 µM | [20] 9.66 µM | [15] 8.26 µM | [16] 96.7 µM | [17] 59.8 µM and 115 µM and 28.3 µM | [18] 52.2 µM and 39.2 µM and 50 µM | [19] 46.7 µM and 33.8 µM
inactive: [1] | [2] | [3] | [4] | [6] | [7] | [8] | [9] | [10] | [20] | [11] | [13] | [15] | [16] | [19]

CCOP(=S)(OCC)SCSC(C)(C)C
inactive: [1] | [2] | [3] | [4] | [6] | [7] | [9] | [10] | [13] | [15] | [16] | [17] | [18] | [19]
active: [1] 1.86 µM | [5] 29.7 µM and 5.91 µM
